The panel holds about 83,000 compounds, 20% with a hit somewhere; the sample as a whole holds those more often.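 Values shown are percent growth following 48 h exposure of cells in 96-well plates to a single concentration of compound; below 10 was considered active.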 Activity calls are given as the source filed them.

In this assay the test system is HL-60(TB) leukemia. Briefly: NCI-60 one-dose screen, 48 h (100 = growth as untreated, 0 = no growth, -100 = all killed). The settings on record: 10 µM unless noted.
On to `C#CC[C@@H]1C[C@]2(C)[C@H]3CC=C4[C@H]5[C@@H](C)[C@H](C)CC[C@]5(C(=O)NCCCN5CCN(CCCN)CC5)CC[C@@]4(C)[C@]3(C)CC[C@H]2C(C)(C)[C@H]1OC(C)=O`, for which the growth is -55.9% (active).

Consider `Cc1nc(NC(=O)COc2ccc(/C=C3\Cc4ccc(Cl)cc4C3=O)cc2)sc1C`, for which the growth was 86.5% (inactive).

With `Cc1nccc2c3ccc(OCc4cn(-c5ccc(Cl)cc5)nn4)cc3n(CCCc3ccccc3)c12`, the growth was -64.9% (active).

Consider `Cc1ccc(-c2cn3cc([N+](=O)[O-])ccc3n2)cc1`, for which the growth was 47.7% (inactive).

Consider `NC(=O)CSc1nc(-c2ccc(F)cc2)cc(-c2ccco2)n1`, for which the growth is 108% (inactive).

For `O=C(Nc1ncc(Cc2ccc(Cl)cc2)s1)c1ccc2c(c1)OCCO2`, the growth is -49.3% (active).

Consider `OCc1ccc(-c2ccc(-c3ccc(CO)s3)o2)s1`, for which the growth was 21.7% (inactive).

For `O=C(N/N=C\c1ccccc1S(=O)(=O)O)N/N=C/c1ccccc1S(=O)(=O)O`, the growth was 91.7% (inactive).

For the molecule `Cc1ccc(CC#N)cc1C`, the growth was 116% (inactive).

For the molecule `COc1cc(C(=O)c2c(-c3ccccc3)oc3c(OC)cccc23)cc(OC)c1OC`, the growth is -6.56% (active).

For the molecule `COCCN1CCN(Cc2ccc(-c3n[nH]c4c3C(=O)c3c(NC(=O)NN5CCOCC5)cccc3-4)cc2)CC1`, the growth was -36.9% (active).

Regarding `O=C(CCl)N1c2ccccc2Sc2c1ccc1ccccc21`, the growth was 62.7% (inactive).

Consider `O=C(CCC(=O)c1nc2ncccc2[nH]1)NN1C(=O)CSC1c1ccc(Cl)cc1` (stereo not given), for which the growth was 99.6% (inactive).

As for `CN1CCOCCN(C)Cc2ccc3ccc(cc3c2)CN(C)CCOCCN(C)Cc2ccc3ccc(cc3c2)C1`, the growth was 20.7% (inactive).

For `O=C1N=c2ccccc2=C1c1sc(=Nc2ccccc2)n(Nc2ccccc2)c1O`, the growth is 97.5% (inactive).

Consider `O=C(Nc1ccncc1)C(=O)c1cn(S(=O)(=O)c2cccc(F)c2)c2ccccc12`, for which the growth was -9.88% (active).

As for `COC1C(O)CC(OC2CC(OC3CC(O[C@@H]4C(=O)c5c(cc6cc(OC7CC(OC8CC(O)C(O)C(C)O8)C(O)C(C)O7)c(C)c(O)c6c5O)CC4[C@H](OC)[C@@H](O)C(C)=O)OC(C)C3O)OC(C)C2O)OC1C` (stereo not given in full), the growth is 14.3% (inactive).

As for `C1CCC(C(CC2CCCCN2)C2CCCCC2)CC1` (stereo not given), the growth is 11.1% (inactive).

As to `CC(C)Cn1cnc2c(=O)[nH]c(N)nc21`, the growth is 63.8% (inactive).

As to `CCNCCNc1cc(-c2ccc(C(=O)OC)cc2)c(C#N)c2nc3ccccc3n12`, the growth was -57.2% (active).

On to `O=C(NCCCCCCNC(=O)OCc1ccc2c(Cl)cc(Cl)c(O)c2n1)OCc1ccc2c(Cl)cc(Cl)c(O)c2n1`, for which the growth was -46.2% (active).

Consider `N#C/C(=C\c1ccc2c(c1)OCO2)n1nnc2ccccc21`, for which the growth was -10.9% (active).

As for `CS(=O)(=O)c1ccc(C(=O)N2N=C(c3ccccc3)CC2c2ccc3c(c2)OCO3)cc1` (stereo not given), the growth was 37% (inactive).

For the molecule `CCOC(=O)c1c(N)sc2cc(O)ccc12`, the growth was 94.1% (inactive).

As for `Nc1ccc(C(=O)c2ccc(N)c(Br)c2)cc1Br`, the growth was -16.5% (active).

Take `O=C(CSc1nccc(Nc2ccc(S(=O)(=O)Nc3nccs3)cc2)n1)c1ccc(F)cc1`: the growth is 104% (inactive).

In the case of `CCCCCCCCCCCC(=O)OC(C)C(=O)Nc1ccccc1` (stereo not given), the growth is 91.7% (inactive).

Take `O=C(NCCNc1nccc(-n2ccc3cccnc32)n1)c1ccc(C(F)(F)F)cc1`: the growth was 107% (inactive).

`Brc1c[n+](Cc2ccc3ccccc3c2)cn1Cc1ccc2ccccc2c1`: the growth was -47.5% (active).

As to `COc1cc(-c2nn(-c3cccc(NC(=O)NCCNC(=O)c4cccc(C(F)(F)F)c4)c3)cc2-c2ccncc2)ccc1Cl`, the growth was 16.8% (inactive).

`O=S(c1ccccc1)c1ccc2nnnn2n1` (stereo not given): the growth was 42.5% (inactive).

Consider `O=C1c2cccc3cccc(c23)C(=O)N1C/C=C/c1ccc2c3c(cccc13)C(=O)N(CCO)C2=O`, for which the growth is 94.2% (inactive).

For the molecule `CC(=O)c1ccc(NC(=O)CSc2nnc(-c3cc(-c4ccc(C)cc4)nc4ccccc34)o2)cc1`, the growth is 80.6% (inactive).

In the case of `COc1cc(C(=O)/C=C/c2cc(-c3cc(OC)c(OC)c(OC)c3)n[nH]2)cc(OC)c1OC`, the growth was 0.291% (active).

Turning to `O=S(=O)(OCCO)c1ccccc1`, the growth is 107% (inactive).

`Nc1c(C(=O)Nc2cccc3ccccc23)sc2nc3c(cc12)CCCCC3`: the growth is -25.9% (active).

With `O=CCCCOCc1ccccc1`, the growth is 100% (inactive).

With `CCOC(=O)c1c(Cl)c2c(n1Cc1ccccc1)-c1oncc1CCC2`, the growth is 25.7% (inactive).

Take `CCCCCCCC(=O)Nc1nc2[nH]c(CN3CCN(Cc4cccc(I)c4)CC3)c(CN3CCN(Cc4cccc(I)c4)CC3)c2c(=O)[nH]1`: the growth was -49.3% (active).

`CCOC(=O)c1ccc(Nc2ncnc3c2cnn3-c2cccc(F)c2)cc1`: the growth is 109% (inactive).

The values are drawn from PubChem BioAssay (NCI).
